Compounds with a hit are over-represented: about 3.5% of the library has one in this group of screens.
MITF inh – human MITF inhibition, primary screen; AID 1259374; AlphaScreen MITF homodimerization, bead proximity signal; actives 0.91% (n = 650,000); inhibition, % at 2.6 µM; in the data active = inhibition above about 50%
FBW7 act – activators of human E3 ligase FBW7 | Q969H0 | AlphaScreen FBW7–phospho-cyclin E peptide binding, activator screen | normalized activity (activation), % at 26.1 µM | actives 0.13% (n = 650,000) | AID 1259310; in the data active = normalized activity above about 1.9%;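 note: purified mutant Fbw7 with reduced substrate affinity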
GPR151 activ – activates the human receptor GPR151. actives 1% (n = 650,000). activation, % at 11.2 µM. PathHunter beta-arrestin GPR151 cells, luminescence. AID 1508602. Q8TDV0; in the data active = activation above about 4.9%
TEAD-YAP inh – TEAD-YAP interaction inhibition; HEK-TIYL cells, TEAD-Gal4/YAP UAS-luciferase luminescence; actives 1.4% (n = 640,000); inhibition, % at 9.12 µM; in the data active = inhibition above about 32%
MITF confirm – confirmation of human MITF inhibitors | shares compounds with MITF inh | AlphaScreen MITF homodimerization, biotin/His-MITF beads | inhibition, % at 2.6 µM | actives 16% (n = 4,700) | AID 1259372;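 active = inhibition above a cutoff derived from the DMSO control wells, cut at about 28% in these data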;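 note: inhibitors lower the bead chemiluminescence by keeping MITF from dimerizing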
AlphaScreen DR – counter-screen: compounds optically interfering with AlphaScreen; AlphaScreen optical interference counterscreen, cell-free; actives 6% (n = 480); shares compounds with MITF inh; IC50, µM; call rule not given here
AlphaScreen intf2 – counter-screen: compounds optically interfering with AlphaScreen. shares compounds with MITF inh. LysRS AlphaScreen counterscreen, signal interference, triplicate. inhibition, % at 2.6 µM. actives 7.6% (n = 4,700). AID 1259376;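 active = inhibition above a cutoff derived from the DMSO control wells, cut at about 30% in these data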
Each line names hits and unclear results; the compound was inactive in the other large screens (follow-up assays come after a bar, where shown).

O=C(O)c1cc(N/N=C/c2cccnc2)ccc1Cl	none
CC(Oc1ccc2c3c(c(=O)oc2c1)CCCC3)C(=O)O (centres undefined)	none
OC(CON=C1c2ccccc2-c2ccccc21)CN1CCNCC1 (centres undefined)	MITF inh 77 | MITF confirm inactive | AlphaScreen intf2 inactive
O=C(Nc1ccc(N2CCOCC2)cc1)c1ccc2nc(Nc3ccc(N4CCOCC4)cc3)sc2c1	none
O=C(C1CC1)N1CCN(c2ccc(-c3ccccn3)nn2)CC1	MITF inh 121.8 | MITF confirm 111.9 | AlphaScreen intf2 100.6
COc1ccc(OC)c(CN(CCCN(C)C)CCCN(C)C)c1	MITF inh 59.5 | MITF confirm inactive | AlphaScreen intf2 inactive
O=C(O)C1=NN(c2ccccn2)C(=O)CC1	MITF inh 76.9 | MITF confirm inactive | AlphaScreen intf2 100.3
COc1cccc(CN2CCN(Cc3ccccn3)CC2)c1OC	MITF inh 64 | MITF confirm inactive | AlphaScreen intf2 inactive
Cc1noc(C)c1-c1nc2ncnc(NCCN3CCOCC3)c2[nH]1	none
CCN(CC)CCN1CCN(c2ccnc3c(-c4ccc5c(c4)OCO5)cnn23)CC1	none
Cc1ccc(/C=C(\C#N)C(=O)Nc2c(Cl)cccc2Cl)o1	MITF inh 73.8 | MITF confirm inactive | AlphaScreen intf2 inactive
CC(C)CC(=O)N1CCN(c2ccc(-c3ccccn3)nn2)CC1	MITF inh 125.4 | MITF confirm 114.1 | AlphaScreen intf2 100.6
CCc1ccc(CN2CCN(Cc3cc(OC)ccc3OC)CC2)cc1	MITF inh 65.5 | MITF confirm inactive | AlphaScreen intf2 inactive
COc1cc(OC)c(OC)cc1CN1CCN(CC2CC=CCC2)CC1 (centres undefined)	MITF inh 51 | MITF confirm inactive | AlphaScreen intf2 inactive
CCOc1ccc(-c2nn(CN3CCCC3)c(=S)o2)cc1	none
Cc1cccc(NC(=O)c2ccc(Cl)cc2Cl)n1	none
Nc1ncc(-c2ccc(F)cc2)nc1-c1ccc(C(=O)O)cc1	none
N#Cc1cccc(CN2CCc3nc(-c4ccccn4)nc(N4CCOCC4)c3C2)c1	none
CN(C)c1c([N+](=O)[O-])cc([N+](=O)[O-])c2cccnc12	MITF inh 54 | MITF confirm inactive | AlphaScreen intf2 68
O=c1cc(/C=C/c2ccc(O)cc2)nc2nn[nH]n12	MITF inh 57.0 | MITF confirm 38.9 | AlphaScreen DR inactive | AlphaScreen intf2 inactive
CN1CCCN(Cc2c(F)cccc2F)CC1	MITF inh 78 | MITF confirm inactive | AlphaScreen intf2 inactive
Clc1cccc(-n2nnnc2C(c2ccc(Cl)cc2Cl)N2CCCCC2)c1 (centres undefined)	none
COc1ccc(NC(=O)CCc2c(C)nc3cc(-c4ccccc4OC)nn3c2C)cc1	none
Brc1cccc(CN2CCOCC2)c1	none
O=C1C2C3C=CC(C3)C2C(=O)N1c1ccc2c(c1)CCC2 (centres undefined)	MITF inh 79 | MITF confirm inactive | AlphaScreen intf2 inactive
CN(C)S(=O)(=O)c1ccc(NC(=O)C(=O)Nc2ccc(C3CCCCC3)cc2)cc1	none
COc1cc(C(=S)N2CCCCC2)cc(OC)c1O	none
c1ccc(CCCN2CCN(C3C4CC5CC(C4)CC3C5)CC2)cc1 (centres undefined)	MITF inh 70 | MITF confirm inactive | AlphaScreen intf2 inactive
COc1ccccc1CN1CCN(C(=O)c2ccncc2)CC1	MITF inh 65 | MITF confirm inactive | AlphaScreen intf2 inactive
CCOC(=O)c1[nH]c2c([N+](=O)[O-])cc(OC)cc2c1-c1ccccc1	none
O=C(NCc1cccnc1)c1cccc(C(=O)NCc2cccnc2)c1	none
CN1CCCN(Cc2cccc(Oc3ccccc3)c2)CC1	MITF inh 55 | MITF confirm inactive | AlphaScreen intf2 inactive
Fc1ccccc1N1CCN(C2CCN(Cc3cccnc3)CC2)CC1	MITF inh 82 | MITF confirm inactive | AlphaScreen intf2 inactive
Fc1ccc(-c2cc3nc4c(c(N5CCOCC5)n3n2)CCC4)cc1	none
CCN1CCN(CC(=O)N/N=C/c2ccc(Cl)c(Cl)c2)CC1	MITF inh 67.8 | MITF confirm inactive | AlphaScreen intf2 inactive
CCc1ccc(OCCCCCn2ccnc2)cc1	MITF inh 53 | MITF confirm inactive | AlphaScreen intf2 inactive

Screens as filed in PubChem BioAssay.
